Several values for one entry are separate records, joined by “and”; a condition that tells them apart may be missing. Equal entries are not always repeated. Inconclusive results are not listed. Some compounds were tested as several samples or in several runs, with calls that do not always agree. Activity calls are given as the source filed them. The call rests on the fitted dose curve; in most records, active means well fitted curve in the direction sought with a large enough effect in the repeat runs; inconclusive means weak or mixed curves; inactive means no such curve, though single readings can be large; an effect the other way counts as inactive or inconclusive.

The nature of test [1]: Caspase-3/7 induction in CHO-K1 cells by small molecules, qHTS assay (AID 1346980). Further: nearly all actives have a fitted effect of over 15% in size. Summed up:
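Luminescent Caspase-Glo 3/7 read (30min, room temperature) quantified apoptosis induction. Cells were wild-type CHO-K1, treated with compound for 17hr at 37 C and 5% CO2.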
(In general: In qHTS, concentration-response curves come from the screen itself.)

The nature of test [2]: Caspase-3/7 induction in HepG2 cells by small molecules, qHTS cell viability counter screen (AID 1346981). Further: nearly all actives have a fitted effect of over 30% in size. Further: potency means the concentration at half of the fitted maximal effect. Summed up:
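Steps: seed 2,000 HepG2 cells per well; incubate 5 hr at 37 C; pin-add compounds in DMSO; incubate 16 hr; add CellTiter-Fluor; after 1 hr at 37 C and 5% CO2, read fluorescence.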

Test [3] addresses Nuclear receptor subfamily 1 group I member 2 (Homo sapiens) (UniProt O75469). Kind of test: Human pregnane X receptor (PXR) small molecule agonists, qHTS assay (AID 1346982). Further: nearly all actives have a fitted effect of over 35% in size. Further: potency means the concentration at half of the fitted maximal effect. In a few lines: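 Agonist mode qHTS: PXR-Luc HepG2 cells plated 5 hr before DMSO-dissolved compounds were pinned in, cultured 24 hr at 37 C, 5% CO2; ONE-Glo luminescence readout.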
For test [4], the target named is Cytochrome P450 2D6 (Homo sapiens) (UniProt P10635). In words: Cytochrome P450 Family 2 Subfamily D Member 6 (CYP2D6) small molecule antagonists: luciferase reporter qHTS assay (AID 1671196). Further: nearly all actives have a fitted effect of over 50% in size. Further: potency means the concentration at half of the fitted maximal effect. In a few lines:
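P450-Glo format: CYP2D6 converts a proluciferin substrate to luciferin in an NADPH-driven reaction lasting 1 h at room temperature. Light output, proportional to CYP2D6 activity, reflects interference by test chemicals.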
(Reporter assays use an easily measured gene product as a stand-in for the process of interest.)

The target in test [5] is Cytochrome P450 2C19 (Homo sapiens) (UniProt P33261). In words: Cytochrome P450 Family 2 Subfamily C Member 19 (CYP2C19) small molecule antagonists: luciferase reporter qHTS assay (AID 1671197). Further: nearly all actives have a fitted effect of over 65% in size. Further: potency means the concentration at half of the fitted maximal effect. Summed up:
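First, compounds are pinned into enzyme-substrate mix and held 10 min at room temperature. Second, NADPH regeneration solution is added and plates incubate 1 h at 37C. Third, detection reagent is added and luminescence read after 20 min.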

Test [6] is described as follows: Caspase-3/7 induction in CHO-K1 cells by small molecules, qHTS cell viability counter screen (AID 1346979). Further: nearly all actives have a fitted effect of over 35% in size. Further: potency means the concentration at half of the fitted maximal effect. Summed up: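 To flag cytotoxic compounds, treated CHO-K1 wild-type cells were given CellTiter-Fluor at 16hr and read fluorescently after 1hr at 37C; the caspase-3/7 luminescence was measured in these same wells.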
The target of test [7] is Nuclear receptor subfamily 1 group I member 2 (Rattus norvegicus) (UniProt Q9R1A7). In words: Rat pregnane X receptor (rPXR) activation by small molecules, qHTS assay (AID 1346983). Further: nearly all actives have a fitted effect of over 20% in size. Further: potency means the concentration at half of the fitted maximal effect. As to conditions: rPXR luciferase reporter cells, One-Glo luminescence, 24 h; max activation: stronger effect = higher value. In a few lines:
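Luminescent readout (One-Glo luciferase, 30 min room temperature) followed 24 hr compound treatment at 37 C of rPXR cells plated 2,000 per well and preincubated 5hr; qHTS format with compounds delivered in DMSO.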

For test [8], the target named is Nuclear receptor subfamily 1 group I member 2 (Homo sapiens) (UniProt O75469). Kind of test: CYP3A4 induction through human pregnane X receptor (PXR) by small molecules, qHTS assay (AID 1346984). Further: nearly all actives have a fitted effect of over 40% in size. Further: potency means the concentration at half of the fitted maximal effect. In a few lines:
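Steps: seed DPX-2 cells, 5 hr at 37C; pin-transfer compounds; 24 hr at 37C; add Luciferin-IPA (3uM final), 3 hr at 37C; add One-Glo, 30 min RT; read luminescence.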

The target is the same in test [9]. In words: Human pregnane X receptor (PXR) activation by small molecules, qHTS assay (AID 1346985). Further: nearly all actives have a fitted effect of over 40% in size. Further: potency means the concentration at half of the fitted maximal effect. Summed up: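 DPX-2 cells (HepG2 co-transfected with a PXR response element and a CYP3A4-promoter luciferase construct) were seeded at 2,000 per well, rested 5 hr at 37C, then exposed to DMSO-dissolved compounds for 24 hr. Activation was read as luciferase luminescence.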

In test [10] the target is Cytochrome P450 2C9 (Homo sapiens) (UniProt P11712). Kind of test: Cytochrome P450 Family 2 Subfamily C Member 9 (CYP2C9) small molecule antagonists: luciferase reporter qHTS assay (AID 1671198). Further: nearly all actives have a fitted effect of over 50% in size. Further: potency means the concentration at half of the fitted maximal effect. Summed up:
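Enzyme-substrate mix preincubated with compound 10 min at room temperature; reaction started with NADPH regeneration solution, 1 h 37C. Luminescent luciferin product read after 20 min detection reagent.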
On the % scale 0 is the no-effect control and ±100 the full control effect.

Sequence of Cytochrome P450 2D6 (Homo sapiens) (P10635 whole entry, looked up): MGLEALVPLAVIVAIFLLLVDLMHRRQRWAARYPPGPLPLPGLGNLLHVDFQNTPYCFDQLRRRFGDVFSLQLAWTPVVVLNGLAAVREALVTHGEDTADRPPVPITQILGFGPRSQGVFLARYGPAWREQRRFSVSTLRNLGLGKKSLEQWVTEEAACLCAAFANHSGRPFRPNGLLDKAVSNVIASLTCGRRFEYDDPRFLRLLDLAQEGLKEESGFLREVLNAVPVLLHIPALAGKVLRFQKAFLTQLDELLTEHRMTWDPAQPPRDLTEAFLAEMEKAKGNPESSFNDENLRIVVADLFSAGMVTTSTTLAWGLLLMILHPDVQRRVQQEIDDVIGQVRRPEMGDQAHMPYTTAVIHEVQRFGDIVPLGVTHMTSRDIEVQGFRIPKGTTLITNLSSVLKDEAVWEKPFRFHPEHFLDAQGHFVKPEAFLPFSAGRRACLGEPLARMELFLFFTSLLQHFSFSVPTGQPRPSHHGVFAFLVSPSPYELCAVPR
Sequence of Cytochrome P450 2C19 (Homo sapiens) (P33261 whole entry, looked up): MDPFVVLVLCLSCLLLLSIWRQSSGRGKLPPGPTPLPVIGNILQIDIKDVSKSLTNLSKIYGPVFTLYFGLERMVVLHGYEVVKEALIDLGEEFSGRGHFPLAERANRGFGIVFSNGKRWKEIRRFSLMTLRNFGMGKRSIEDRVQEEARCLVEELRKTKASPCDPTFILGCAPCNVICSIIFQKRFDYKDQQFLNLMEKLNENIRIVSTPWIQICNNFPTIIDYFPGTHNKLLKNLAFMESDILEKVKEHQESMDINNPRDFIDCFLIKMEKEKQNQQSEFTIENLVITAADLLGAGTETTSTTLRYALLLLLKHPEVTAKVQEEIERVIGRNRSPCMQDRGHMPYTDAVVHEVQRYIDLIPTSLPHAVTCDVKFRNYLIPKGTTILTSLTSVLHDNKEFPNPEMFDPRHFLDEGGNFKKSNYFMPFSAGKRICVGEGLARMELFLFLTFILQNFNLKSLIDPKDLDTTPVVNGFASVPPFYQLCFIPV
Sequence of Cytochrome P450 2C9 (Homo sapiens) (P11712 whole entry, looked up): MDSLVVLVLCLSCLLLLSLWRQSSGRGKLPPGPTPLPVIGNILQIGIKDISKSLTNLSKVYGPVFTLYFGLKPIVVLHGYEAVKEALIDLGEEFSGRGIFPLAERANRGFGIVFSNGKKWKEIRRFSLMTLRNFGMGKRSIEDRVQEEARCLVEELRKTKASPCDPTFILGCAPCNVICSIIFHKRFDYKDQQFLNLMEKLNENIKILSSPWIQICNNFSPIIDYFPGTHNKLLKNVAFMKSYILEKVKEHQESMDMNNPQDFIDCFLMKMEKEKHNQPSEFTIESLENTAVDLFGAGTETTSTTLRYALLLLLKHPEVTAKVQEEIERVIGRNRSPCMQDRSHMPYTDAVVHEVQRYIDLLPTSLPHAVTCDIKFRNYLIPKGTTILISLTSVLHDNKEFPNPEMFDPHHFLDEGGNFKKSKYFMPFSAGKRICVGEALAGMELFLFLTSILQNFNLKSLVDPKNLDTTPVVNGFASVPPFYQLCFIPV
Sequence of Nuclear receptor subfamily 1 group I member 2 (Rattus norvegicus) (Q9R1A7 whole entry, looked up): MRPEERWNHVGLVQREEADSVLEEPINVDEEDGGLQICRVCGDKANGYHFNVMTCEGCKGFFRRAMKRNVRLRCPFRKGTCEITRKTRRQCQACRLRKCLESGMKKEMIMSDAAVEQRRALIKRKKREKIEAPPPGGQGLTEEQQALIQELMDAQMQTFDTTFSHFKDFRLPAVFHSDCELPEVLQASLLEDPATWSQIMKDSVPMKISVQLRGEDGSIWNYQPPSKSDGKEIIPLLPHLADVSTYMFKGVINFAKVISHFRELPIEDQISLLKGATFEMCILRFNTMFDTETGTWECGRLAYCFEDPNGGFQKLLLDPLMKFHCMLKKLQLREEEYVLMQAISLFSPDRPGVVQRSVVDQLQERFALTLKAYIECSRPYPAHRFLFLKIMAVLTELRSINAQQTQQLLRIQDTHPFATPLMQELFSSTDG

With `CCC(C)(C)C1CCCCC1OC(C)=O` (stereo not drawn), the Potency entry in test [1], in test [2], in test [3], in test [4] and in test [5] was “inactive” in each case.
As for `C[C@@H]1C[C@H]2[C@@H]3CCC4=CC(=O)C=C[C@]4(C)[C@@]3(Cl)[C@@H](O)C[C@]2(C)[C@@]1(OC(=O)c1ccco1)C(=O)CCl`, the Potency is 23.7 µM (active) in [6]; 26.6 µM (active) in [3]; 2 µM (active) in test [7]; 4.47 µM (active) in test [9]; 3.89 µM (active) in [4]; 9.77 µM (active) in test [5]. Also, the Potency in test [10] is 8.71 µM (active). Further, the Potency result in [8] was “inactive”.
`CCCCCCCCNC(C)C(O)c1ccc(SC(C)C)cc1` (stereo not drawn): the Potency was 16.8 µM (active) in [6], 29.8 µM (active) in test [2], 19.5 µM (active) in [5] and 30.9 µM (active) in test [10]. Besides, in test [3], the Potency result is “inactive”.
As for `COCCCC/C(=N\OCCN)c1ccc(C(F)(F)F)cc1`, the Potency entry in test [6] and in [2] was “inactive” in each case. The Potency in test [10] was 3.89 µM (active).
As to `CC[C@H](c1ccc(O)cc1)[C@@H](CC)c1ccc(O)cc1`, the Potency result in test [1], in [2], in test [8] and in test [4] was “inactive” throughout. Also, the Potency in test [3] was 61.1 µM (active); in test [5] it was 79.6 µM (active) and inactive; in test [10], 39.9 µM (active) and 30.9 µM (active).
Consider `CCCCCCCC/C=C/CCCCCCCC1=NCCN1CCO`, for which the Potency in test [6] is 54.5 µM (active); in test [2], 54.5 µM (active); in test [4], 5.03 µM (active); in test [10], 25.2 µM (active).
As for `O=C(NO)C1(NS(=O)(=O)c2ccc(Oc3ccc(F)cc3)cc2)CCOCC1`, the Potency result in test [1], in test [2], in [3] and in [4] was “inactive” each time. Besides, the Potency in test [5] is 71 µM (active); in test [10], 56.4 µM (active).
Turning to `CC(C)n1nc(-c2cc3cc(O)ccc3[nH]2)c2c(N)ncnc21`, the Potency in test [6] is 1.06 µM (active); in [3], 3.76 µM (active); in [4] it was 30.9 µM (active); in test [5] it was 0.49 µM (active); in [10], 2.45 µM (active).
`CCC1=C[C@@H]2CN(C1)Cc1c([nH]c3ccccc13)[C@@](C(=O)OC)(c1cc3c(cc1OC)N(C)[C@H]1[C@@](O)(C(=O)OC)[C@H](OC(C)=O)[C@]4(CC)C=CCN5CC[C@]31[C@@H]54)C2`: the Potency in test [6] is 0.668 µM (active); in [2], 13.3 µM (active); in test [7], 3.55 µM (active); in test [9], 8.91 µM (active). The Potency entry in [4] and in [5] was “inactive” throughout.
Consider `c1cc(C(c2ccc(OCC3CO3)cc2)c2ccc(OCC3CO3)cc2)ccc1OCC1CO1` (stereo not drawn), for which the Potency in test [6] is 61.1 µM (active); in test [3], 27.3 µM (active); in test [5], 56.4 µM (active); in test [10], 20 µM (active). The Potency entry in test [4] is “inactive”.
For `Cc1cccc(CN2CCN(C(c3ccccc3)c3ccc(Cl)cc3)CC2)c1` (stereo not drawn), the Potency result in [1], in test [2], in test [3], in [8] and in test [9] was “inactive” throughout. Further, the results for the Potency in test [4] and in test [10] were 3.09 µM (active) and 13.8 µM (active), respectively.
With `S=c1[nH]c2ccccc2s1`, the Potency in [6] is 64.8 µM (active); in test [3], 30.6 µM (active); in test [4] it was 39.9 µM (active); in test [5], 11.2 µM (active).
For the molecule `NC(=O)NS(=O)(=O)c1ccc(N)cc1`, the Potency result in test [1], in [2], in [3], in test [8], in [9] and in test [4] was “inactive” throughout. Besides, the Potency result in test [5] and in test [10] was “inactive” in each case.
Regarding `CN1CCN(CCC(=O)N2c3ccccc3Sc3ccc(C(F)(F)F)cc32)CC1`, the Potency result in [1], in test [3] and in test [10] was “inactive” each time. The Potency in test [2] is 29.8 µM (active); in [8], 14.1 µM (active); in test [9], 15.8 µM (active); in test [4], 0.155 µM (active).
For the molecule `O=C(c1ccc(O)cc1O)c1ccc(O)cc1O`, the Potency result in test [1], in [2] and in test [10] was “inactive” each time. Also, the Potency in test [3] is 61.2 µM (active) and 43.3 µM (active); in test [4], 7.98 µM (active) and 11.2 µM (active); in test [5] it was 28.3 µM (active) and 22.4 µM (active).
In the case of `N#CSc1ccc(N)c([N+](=O)[O-])c1`, the Potency was 38.8 µM (active) in [6], 54.8 µM (active) in [2], 12.3 µM (active) in test [3] and 40.2 µM (active) in test [10].
As to `CCCCCCCCCCCCCCCC[N+](C)(C)CCN(Cc1ccc(OC)cc1)c1ncccn1`, the Potency in test [6] is 26.6 µM (active); in test [10], 30.9 µM (active). Further, the Potency entry in test [3], in test [8] and in [9] was “inactive” each time. In test [7], the max activation is -2.3% (inactive).
For the molecule `O=c1[nH]sc2ccccc12`, the Potency in test [6] was 19.3 µM (active); in [3] it was 8.63 µM (active); in test [10], 31.7 µM (active). Also, the Potency entry in test [4] and in test [5] was “inactive” throughout.
In the case of `CC1(C)CCC(C)(C)c2cc(C(=O)Nc3ccc(C(=O)O)cc3)ccc21`, the Potency in [6] is 48.6 µM (active); in [10], 71 µM (active). The Potency entry in [3] and in test [5] was “inactive” in each case.
As to `O=C1C=CC(=O)N1`, the Potency in test [6] is 5.59 µM (active). Also, the Potency entry in [3], in test [4] and in [10] was “inactive” in each case.
Consider `O=c1[nH]cnc2nc[nH]c12`, for which the Potency result in [1], in [2], in [3], in test [8], in test [9] and in test [5] was “inactive” each time. Further, in test [10], the Potency entry was “inactive”.
Consider `Nc1cc(C(F)(F)F)ccc1S`, for which the Potency in test [6] is 26.6 µM (active); in [3], 13.3 µM (active); in test [5] it was 2.19 µM (active); in test [10], 2.19 µM (active). Besides, the Potency entry in [2] is “inactive”.
On to `CCCCCCCCCCCCCCCCCC[N+](C)(C)Cc1ccccc1`, for which the Potency entry in [1] is “inactive”. Further, the Potency is 55 µM (active) in test [2]; 1.55 µM (active) in test [3]; 0.18 µM (active) in test [4]; 56.9 µM (active) in [5]; 40.3 µM (active) in test [10].
Turning to `COc1ccc(-c2ccc3cc(C(=O)O)ccc3c2)cc1C12CC3CC(CC(C3)C1)C2`, the Potency result in [1], in [2], in test [3], in test [8], in test [9] and in test [5] was “inactive” throughout. In addition, the Potency entry in test [10] was “inactive”.
Take `CCCCN(CCCC)C(=O)N(CCCC)CCCC`: the Potency result in test [6], in test [2], in test [3] and in test [10] was “inactive” each time.

Source of the values: PubChem BioAssay (Tox21).
